Shown are actives, neighbours in structure and some others; about 3.7% of the full set was active somewhere.
Bead autofluor: compound fluorescence in toxin protease inhibitor counterscreen; compound autofluorescence counterscreen, microsphere flow cytometry; stronger effect = higher value; fluorescence intensity (no concentration beside the values); actives 3.1% (n = 360,000); AID 624483; in the data active = fluorescence intensity above about 16000; inconclusive = no clear call, values can overlap the other calls
BoNT F protease: blocks Botulinum neurotoxin F light chain protease | Multiplex microsphere protease cleavage assay, flow cytometry | inhibition, % at 10 µM | actives 0.22% (n = 360,000); in the data active = inhibition above about 35%, passing the limit was not always enough; inconclusive = no clear call, values can overlap the other calls; note: plate controls were buffer without enzyme for full effect and enzyme alone for no effect
Anthrax LF inh2: blocks Bacillus anthracis lethal factor protease. inhibition, % at 10 µM. P15917. actives 0.12% (n = 360,000). AID 588501. multiplex microsphere protease cleavage assay, LF; note: plate controls were buffer without enzyme for full effect and enzyme alone for no effect
Target sequence (P15917 whole entry, looked up): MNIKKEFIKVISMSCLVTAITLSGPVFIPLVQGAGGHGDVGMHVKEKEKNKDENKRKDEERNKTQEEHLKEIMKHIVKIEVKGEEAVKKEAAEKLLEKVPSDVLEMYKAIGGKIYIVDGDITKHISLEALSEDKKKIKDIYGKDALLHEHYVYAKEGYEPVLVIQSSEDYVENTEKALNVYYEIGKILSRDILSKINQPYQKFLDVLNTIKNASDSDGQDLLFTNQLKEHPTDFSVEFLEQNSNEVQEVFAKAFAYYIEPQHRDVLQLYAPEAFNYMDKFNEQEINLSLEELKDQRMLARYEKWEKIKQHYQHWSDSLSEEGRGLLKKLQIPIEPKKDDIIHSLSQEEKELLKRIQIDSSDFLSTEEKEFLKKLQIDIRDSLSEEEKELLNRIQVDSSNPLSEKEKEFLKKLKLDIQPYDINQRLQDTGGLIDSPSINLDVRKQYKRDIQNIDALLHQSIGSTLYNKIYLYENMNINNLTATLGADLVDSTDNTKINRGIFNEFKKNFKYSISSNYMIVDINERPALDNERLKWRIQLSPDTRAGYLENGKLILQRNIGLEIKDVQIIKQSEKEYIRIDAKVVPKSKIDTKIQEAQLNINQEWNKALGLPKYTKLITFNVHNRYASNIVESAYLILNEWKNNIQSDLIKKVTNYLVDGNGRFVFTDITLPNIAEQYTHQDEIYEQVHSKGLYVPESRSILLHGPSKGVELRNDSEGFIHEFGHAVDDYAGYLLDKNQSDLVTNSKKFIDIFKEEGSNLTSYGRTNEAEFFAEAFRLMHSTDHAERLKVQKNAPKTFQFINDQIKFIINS
MazEF act: MazEF (E. coli) toxin RNase activation; P0AE70; FAM/BHQ RNA-DNA oligo cleavage fluorescence, 5 h; activation, % at 20 µM; actives 0.32% (n = 350,000); in the data active = activation above about 50%
BoNT A protease: BoNT A light chain protease inhibition. multiplex microsphere protease substrate cleavage, flow cytometry. inhibition, % at 10 µM. actives 0.17% (n = 360,000); note: plate controls were buffer without enzyme for full effect and enzyme alone for no effect
Active calls of the source: *; ? = inconclusive; · = no result shown. Cut-off read from the data, not from the text of the source, unless noted: active = inhibition above about 30%; inconclusive = no clear call, values can overlap the other calls; inactive = below that.

SMILES	Bead autofluor	BoNT F protease	Anthrax LF inh2	MazEF act	BoNT A protease
CC(Sc1nnc(NC2CC2)s1)C(=O)Nc1ccc(N2CCOCC2)cc1 (stereo unspecified)	4779	0	-8	-1	3
COc1ccc(OCC(=O)NNc2c3ccccc3nc3ccccc23)cc1	16716*	-2	-6	-1	0
Cc1sc2nc(SCc3ccccc3)n(Cc3ccco3)c(=O)c2c1C	15662	-1	-3	-4	3
C=CCn1c(O)c(C(C)=NCc2cccnc2)c(=O)[nH]c1=O	17471*	-4	-2	-7	-2
COC(=O)c1ccc2c(=O)n(Cc3ccco3)c(SCC(=O)Nc3ccc(C)c(Cl)c3)nc2c1	23373*	-1	-2	0	-1
O=C(O)CC/C(=C\c1ccc(Cl)c([N+](=O)[O-])c1)c1nc2ccccc2s1	8167	5	0	-2	2
COc1cc(NC(=O)C2CCCO2)c(C(=O)O)cc1OC (stereo unspecified)	21130*	-5	2	6	-1
CC(=O)C1(C)C(=O)N(c2ccc(F)cc2)C(=O)N1c1ccc(F)cc1 (stereo unspecified)	3725	-1	-1	9	0
C[C@H](NS(=O)(=O)c1ccc(Cl)cc1)C(=O)OCC(=O)Nc1cc(S(=O)(=O)N2CCOCC2)ccc1Cl	2952	2	2	10	0
O=C(OCc1ccc(C(=O)c2ccccc2)cc1)c1cccc(-c2nnc(-c3ccccc3)o2)c1	13281	-16	-3	-5	-2
Cc1ccccc1-n1nc2c(c1NC(=O)c1c(-c3ccccc3Cl)noc1C)CS(=O)(=O)C2	16862*	-7	-10	3	-2
O=C1C=C(/C=C/c2ccccc2)C[C@@H](c2ccc3c(c2)OCO3)C1	2667	4	0	3	1
O=C1N(Cc2cccc(Cl)c2)C[C@@H]2C[C@@H](c3cccc4ncccc34)N3CCC[C@@]123	4913	-6	-2	-2	-1
Nc1ccc(CSc2ccc(Cl)cc2)c(Cl)c1	4119	0	-7	-16	0
O=c1c2ccccc2nnn1CSc1nnc(COc2ccc(Cl)cc2)n1Cc1ccco1	22380*	-4	-4	3	?
COc1ccc(-c2[nH]nc3c2C(c2ccsc2)C(C#N)=C(N)O3)cc1 (stereo unspecified)	16667*	-4	-4	1	-1
C=CCNC(=S)Nc1sc2c(c1C(=O)OCC)CC(C(C)C)OC2 (stereo unspecified)	22389*	0	0	-4	0
Cn1sc(NC(=O)c2ccccc2Cl)nc1=O	24069*	-5	-10	4	-4
CCN1CCN(c2oc(-c3ccc(OC)cc3)nc2C#N)CC1	16578*	-2	-4	1	-2
O=C(O)c1cc(Cl)ccc1NC(=O)C1CCCO1 (stereo unspecified)	9580	-9	3	6	0
CC[C@]12C(=O)N(C)C[C@H]([C@@H]3C(=O)N(C)C(=O)[C@@H]31)N2C(=O)c1ccccc1	2933	-9	-5	4	0
O=C(CCl)NCc1c(Cl)cccc1-n1cccc1	22575*	-3	3	5	0
Cc1ccc(S(=O)(=O)Nc2ccc3c(c2)nc2n3CCN(Cc3ccccc3)C2)cc1	18646*	-4	3	-3	6
Cc1cc2c(cc1C)N(C(=O)CSC1=NCCS1)C(C)(C)c1ssc(=S)c1-2	21080*	-6	-5	0	-2
COc1ccc(-c2nc(-c3ccc(Br)cc3)no2)c(OC)c1	19523*	-2	6	-32	1
SMILES	Bead autofluor	BoNT F protease	Anthrax LF inh2	MazEF act	BoNT A protease
Cc1ccc(Cn2c(C(=O)NCCCN3CCOCC3)cc3sccc32)cc1	24158*	-3	-5	-6	-2
O=C(CN1CCCC1)Nc1ccccc1Cl	22970*	-1	1	2	?
C/C(=C\C(=O)Nc1cc(C)on1)c1ccccc1	22891*	-3	-2	-6	-1
CCOC(=O)c1c(N)sc(C(=O)N2CCOCC2)c1C	11163	0	2	1	0
CC(NC(=O)CNC(=O)c1ccc2c(c1)OCO2)c1ccc(S(N)(=O)=O)cc1 (stereo unspecified)	3977	-1	-3	4	0
CC1(C(=O)Nc2ccc3c(c2)OCCO3)CCC(=O)N1CCOc1ccccc1 (stereo unspecified)	6012	-1	0	·	0
CCc1ccccc1N=C1S/C(=C/c2ccccc2OCC(=O)N2CCOCC2)C(=O)N1C	2453	-4	-2	-4	0
CC1Cc2[nH]c(=S)[nH]c(=O)c2C(c2ccc(F)cc2)O1 (stereo unspecified)	6093	-2	-4	·	0
CC1Cc2ccccc2N1C(=O)CSc1nnc(-c2ccc(S(=O)(=O)N3CCOCC3)cc2)n1C (stereo unspecified)	2400	-3	0	5	0
COc1ccc(F)cc1S(=O)(=O)N1CCc2ccccc2C1	3599	2	-9	1	0
COc1cccc(-c2[nH]nc3c2C(c2ccoc2)C(C#N)=C(N)O3)c1 (stereo unspecified)	21204*	2	0	1	?

Screening data: PubChem, several laboratories
